Compounds with a hit are over-represented: about 1.4% of the library has one in this group of screens.
p-CIP stab down: compounds decreasing mouse p/CIP protein stability. Q05BA5. F442A p/CIP-EGFP cells, EGFP fluorescence, 16 h. decrease of EGFP signal, % at 10 µM. hit rate 0.01% among 290,000. AID 1984;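 active = EGFP signal decrease of at least 30% at 10 µM or well 3 SD below plate mean, unless failing retest; inactive = the rest, including hits failing retest or dose response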
Target sequence (Q05BA5 1-1403): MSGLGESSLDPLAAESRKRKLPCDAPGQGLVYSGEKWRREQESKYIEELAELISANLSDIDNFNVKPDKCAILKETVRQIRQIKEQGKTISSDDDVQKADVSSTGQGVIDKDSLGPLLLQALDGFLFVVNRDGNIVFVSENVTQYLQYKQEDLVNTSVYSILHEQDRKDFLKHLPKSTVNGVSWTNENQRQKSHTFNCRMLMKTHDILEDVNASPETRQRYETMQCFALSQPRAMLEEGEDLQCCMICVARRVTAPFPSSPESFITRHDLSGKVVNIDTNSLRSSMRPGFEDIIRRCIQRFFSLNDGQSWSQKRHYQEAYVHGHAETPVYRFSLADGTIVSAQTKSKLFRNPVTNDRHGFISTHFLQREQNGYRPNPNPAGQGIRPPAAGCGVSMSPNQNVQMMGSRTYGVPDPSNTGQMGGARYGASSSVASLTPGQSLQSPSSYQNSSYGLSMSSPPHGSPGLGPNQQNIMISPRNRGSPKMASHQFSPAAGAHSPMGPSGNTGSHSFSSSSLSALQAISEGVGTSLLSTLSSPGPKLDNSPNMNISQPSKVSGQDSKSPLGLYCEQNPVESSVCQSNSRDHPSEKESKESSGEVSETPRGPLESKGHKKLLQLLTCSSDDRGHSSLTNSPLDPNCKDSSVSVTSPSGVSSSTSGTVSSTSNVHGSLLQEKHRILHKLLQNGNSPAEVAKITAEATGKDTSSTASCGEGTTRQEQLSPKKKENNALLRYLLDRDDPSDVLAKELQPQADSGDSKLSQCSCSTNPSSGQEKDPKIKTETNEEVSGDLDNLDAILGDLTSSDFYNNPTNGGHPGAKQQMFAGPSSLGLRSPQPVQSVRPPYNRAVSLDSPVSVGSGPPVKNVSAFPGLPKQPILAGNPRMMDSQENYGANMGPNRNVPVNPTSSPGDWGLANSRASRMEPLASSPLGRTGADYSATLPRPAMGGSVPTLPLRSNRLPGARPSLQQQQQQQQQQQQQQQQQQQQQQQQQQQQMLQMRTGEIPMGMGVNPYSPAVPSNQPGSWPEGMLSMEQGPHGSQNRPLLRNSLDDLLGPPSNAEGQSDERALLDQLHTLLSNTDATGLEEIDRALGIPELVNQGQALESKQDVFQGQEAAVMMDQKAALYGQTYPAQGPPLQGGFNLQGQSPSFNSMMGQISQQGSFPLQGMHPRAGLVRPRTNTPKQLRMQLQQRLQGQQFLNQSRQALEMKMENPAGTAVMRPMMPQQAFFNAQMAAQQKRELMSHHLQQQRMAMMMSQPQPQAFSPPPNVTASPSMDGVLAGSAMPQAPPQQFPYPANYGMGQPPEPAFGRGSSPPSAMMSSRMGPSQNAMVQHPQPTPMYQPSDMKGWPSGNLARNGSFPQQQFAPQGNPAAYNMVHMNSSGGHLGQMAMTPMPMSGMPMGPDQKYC
14-3-3 Bad PPI: disrupts binding of bovine 14-3-3 zeta to phospho-Bad peptide. TR-FRET 14-3-3zeta/Dy647-pBad peptide displacement, 1 h. hit rate 0.71% among 220,000. inhibition, % at 21.7 µM. P63103;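 active = inhibition above about 70%, limit read from the data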
bovine MsrA act: bovine methionine sulfoxide reductase A activation. purified bovine MsrA, absorbance read-out. activation, % at 10.6 µM. hit rate 0.3% among 360,000; in the data active = activation above about 7.5%
MsrA inh: bovine MsrA inhibition | hit rate 0.75% among 360,000 | purified bovine MsrA, absorbance read-out | inhibition, % at 15.5 µM
MsrA conf: confirmation of bovine MsrA inhibitors; shares compounds with MsrA inh; purified bovine MsrA, absorbance read-out; inhibition, % at 15.5 µM; hit rate 41% among 2,300; AID 651822;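 also: coupled to thioredoxin reductase with NADPH and selenocystamine and DMSO as substrate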
Hits are given with their value; n = inactive; x = no result given. Rule as the data show it, unless noted: active = inhibition above about 4.5%; inactive = the rest.

SMILES | p-CIP stab down | 14-3-3 Bad PPI | bovine MsrA act | MsrA inh | MsrA conf
Cc1ccc(-n2ncc3c2CC(C)(C)CC3NC(=O)CCN2CCCCC2=O)cc1 (stereo not drawn) | n | x | n | n | x
COc1cc(/C=N/NC(=O)c2cc(-c3ccccc3)nc3ccccc23)ccc1O | n | x | n | 5.0 | n
COC(=O)[C@]12C[C@H](CC(=O)N3CCN(C(=O)c4ccco4)CC3)C(=O)N(Cc3ccccc3)C1=C[C@H](C(C)C)O[C@@H]2C1CC1 | x | x | x | n | x
CCN(CC(=O)NCc1ccc(Cl)cc1)C(=O)c1cc(S(=O)(=O)N2CCOCC2)ccc1C | x | x | n | n | x
COc1ccc(/C=C/C(=O)Nc2cc(C)on2)cc1 | n | n | n | n | x
C/C(=N\Nc1ccc(S(N)(=O)=O)cc1[N+](=O)[O-])c1cccnc1 | n | x | n | 11.2 | 10.2
CC1Cc2ccccc2N1C1=CC(=O)CCC1 (stereo not drawn) | n | n | n | 5.5 | 5.4
COc1ccc(C2CC(=O)C(c3ccccc3)=CN2Cc2ccccc2)cc1 (stereo not drawn) | x | x | x | n | x
COC(=O)C1=C(C)N(Cc2ccccc2C(F)(F)F)C(=NCc2ccc3c(c2)OCO3)NC1CCc1ccccc1 (stereo not drawn) | x | x | x | n | x
CCOC(=O)c1cc2ccc3ccccc3c2oc1=O | n | x | n | 15 | 10
N#CC(C(=O)c1ccco1)c1ccccn1 (stereo not drawn) | n | n | n | 5.9 | n
O=C1CC(C(=O)Nc2ccc(Cl)cc2)S/C(=N\N=C\c2ccco2)N1 (stereo not drawn) | n | n | n | 5.6 | n
C=CCNc1nc2ccccc2nc1NS(=O)(=O)c1ccc(OC)cc1 | n | x | n | n | x
O=C1NC(c2cccc(C(F)(F)F)c2)c2c(-c3ccccc3)n[nH]c21 (stereo not drawn) | x | x | x | n | x
COc1ccc(C(=O)NCC(=O)N/N=C/C(C)=C/c2ccco2)cc1OC | n | n | n | 6.6 | n
COc1cccc(C2=CC(c3cccc(OC)c3OC)n3nnnc3N2)c1 (stereo not drawn) | n | n | n | 14.4 | 9.3
S=C1NC2(CCCC2)Nc2ccccc21 | n | n | n | 9.1 | 8.7
Cn1cnnc1SC/C(O)=C(\C#N)c1nc2ccccc2[nH]1 | n | n | n | 4.8 | n
COc1cc(/C=N/NC(=O)CSc2n[nH]c(=O)[nH]c2=O)cc(OC)c1O | n | n | n | 4.8 | n
CC1(C)CC(N2CCN(c3ccccc3)CC2)=CC(=[N+]2CCCC2)C1 | n | n | n | 5.5 | 5.0
N#C/C(=C/Nc1ccccc1C(=O)O)C(N)=O | n | n | n | 5.8 | 6.8
CCCc1c(C(=O)N/N=C/c2ccc(C)o2)nnn1-c1nonc1N | x | x | n | 5.0 | 4.6
CCSc1nc(N2CCOCC2)c2c(c1C#N)CCCC2 | n | n | n | 13.0 | 13.1
O=C(C(=O)c1ccc(O)c(O)c1)c1ccc(O)c(O)c1 | x | x | n | 7.6 | 8.3
COc1cc2c(cc1OC)[C@@H](NC(=O)c1ccncc1)[C@H](C)[C@H]2c1ccccc1 | x | x | x | n | x
SMILES | p-CIP stab down | 14-3-3 Bad PPI | bovine MsrA act | MsrA inh | MsrA conf
COc1ccc(C(=O)N=c2sccn2C)cc1 | n | n | n | 5.8 | n
C=CCN(c1ccccc1)S(=O)(=O)c1cccc(C(=O)N2CC(C)CC(C)C2)c1 (stereo not drawn) | n | x | n | n | x
O=C(/C=C/c1ccccc1)/C=C/c1ccccc1 | n | n | n | 4.9 | n
O=C1c2ccccc2C(=O)c2c1cccc2N1CCCC1 | n | n | n | 36 | n
CCSC1=NCCN1S(=O)(=O)c1ccc(NC(C)=O)cc1 | n | n | n | n | x
CN(C)C(=O)CCc1ccc2c3c([nH]c2c1)[C@]1(CCC2CCCC2)[C@@H](C(=O)N2CCOCC2)C[C@H](CC(=O)NCCc2ccccn2)C(=O)N1CC3 | x | x | n | n | x
COc1ccc(-c2cc3ccccc3n2CC(O)CN2CCCCC2)cc1 (stereo not drawn) | n | n | n | n | x
O=C(Nc1ccon1)Nc1ccc(F)cc1F | n | x | n | n | x
CCN1CCc2c(C#N)c(N3CCOCC3)nc(N3CCOCC3)c2C1 | n | n | n | n | x
Oc1ccc(/C=N/Nc2cc(N3CCOCC3)nc(N3CCOCC3)n2)cc1 | x | x | n | 5.8 | 5.7
C/C(=N\Nc1nnc2c3ccccc3n(C)c2n1)c1ccc(C)o1 | n | n | n | 5.6 | n
O=C(N/N=C/c1cn(-c2cccs2)nc1-c1ccccc1)c1ccccc1O | n | n | n | 5.5 | n
COC(=O)c1ccc(C(=O)N=c2sccn2C)cc1 | n | x | n | n | x
COc1ccc(-n2sc3ccccc3c2=O)cc1 | x | x | n | n | x
COc1ccccc1/C=N\Nc1cn[nH]c(=O)c1Cl | n | n | n | 5.8 | 4.7
COC(=O)c1cc2c(c3c4cc(F)ccc4n(S(=O)(=O)c4ccccc4)c13)C(=O)N(Cc1ccc(N(C)C)cc1)C2 | x | x | x | n | x
Cc1nn(-c2ccccc2)c(N2CCCC2)c1/C=N/NC(=O)c1cc(-c2cccnc2)nc2ccccc12 | n | n | n | 4.7 | n
Oc1ccccc1/C=N/n1c(COc2ccccc2)n[nH]c1=S | n | x | n | n | x
COc1cc(C(C#N)N2N=C(c3ccccc3)CC2c2ccccc2)ccc1O (stereo not drawn) | n | n | n | 4.7 | n
Cc1cc(/C=C(\C#N)C(=O)N2CCCCC2)cc(C)c1O | n | x | n | 4.8 | n
CN1/C(=C\C(=O)COC(=O)c2ccc(O)c(O)c2)C(C)(C)c2ccccc21 | n | n | x | 4.8 | n
O=C(O)c1ccccc1C(=O)Nc1nccs1 | n | n | n | n | x
O=C(COC(=O)c1ccc(O)cc1)NC(=O)NCc1ccccc1 | x | x | n | n | x
O=C(Nc1ccc(C(=O)O)cc1)/C(=C\c1ccco1)NC(=O)c1ccccc1 | n | n | n | n | x
NC(=O)N=Nc1c(O)[nH]c2ccc([N+](=O)[O-])cc12 | n | n | n | n | x
SMILES | p-CIP stab down | 14-3-3 Bad PPI | bovine MsrA act | MsrA inh | MsrA conf
O=C(N/N=C/c1cc(Br)c(O)c(Br)c1)C1CC1 | n | x | n | 5.3 | 4.6
Cc1cc(=O)[nH]c(N/N=C/c2cccc([N+](=O)[O-])c2)n1 | n | n | x | n | x
Cc1ccc(NC(=O)CN2C(=O)NC(Cc3c[nH]c4ccccc34)C2=O)cc1 (stereo not drawn) | x | x | n | n | x
O=[N+]([O-])c1ccc(Nc2ccccc2)c2nonc12 | n | x | n | 5.8 | n
CC(Nc1c([N+](=O)[O-])c(=O)oc2ccccc12)c1ccccc1 (stereo not drawn) | n | n | n | 25 | 21
O=C(Nc1nc2ccccc2[nH]1)c1ccc(Br)o1 | n | n | n | 4.8 | n
CCCNC(=O)CN(Cc1ccco1)S(=O)(=O)c1ccc(OCC)cc1 | n | n | n | n | x
COc1cc(/C=N/n2c(C)nc3ccccc3c2=O)ccc1O | n | x | n | 5.4 | n

From PubChem BioAssay
